Screens: PubChem, National Center for Advancing Translational Sciences (NCATS)
Most compounds without a hit are left out; they make up all but 4.1% or so of the library.
AMA1 RON2 block: qHTS for Inhibitors of AMA1-RON; Towards Development of Antimalarial Drug Lead: Primary Screen; Plasmodium falciparum AMA1 (3D7) - RON2 peptide interaction; AlphaScreen AMA1-biotinylated RON2 peptide binding; Potency, µM (highest dose often 58.2 µM), inactives show top-dose activity change, negative = inhibition, hits mostly inhibitors; 0.2% of 360,000 active; AID 720542, 2013;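 note: 0% = vehicle wells and -100% = peptide control; nearly all actives have a fitted effect of over 45% in size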
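AMA1 (3D7) with his tag at 25 nM final met compounds first, then biotinylated RON2 peptide at 25 nM; detection used donor plus acceptor beads, 10 µg/mL apiece, read by AlphaScreen after 30 min at room temperature.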
AmpC inh no detg: qHTS Inhibitors of AmpC Beta-Lactamase (assay without detergent) | AmpC nitrocefin hydrolysis, absorbance 480 nm, 0.0001% Triton | Potency, µM (top dose mostly 57.1 µM), without a hit: top-dose activity change, negative = inhibition, actives largely listed as inhibitors | 0.52% of 330,000 active;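 note: plate controls were no compound for no effect and no enzyme for full effect; nearly all actives have a fitted effect of over 20% in size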
Target sequence (P00811 whole entry, looked up): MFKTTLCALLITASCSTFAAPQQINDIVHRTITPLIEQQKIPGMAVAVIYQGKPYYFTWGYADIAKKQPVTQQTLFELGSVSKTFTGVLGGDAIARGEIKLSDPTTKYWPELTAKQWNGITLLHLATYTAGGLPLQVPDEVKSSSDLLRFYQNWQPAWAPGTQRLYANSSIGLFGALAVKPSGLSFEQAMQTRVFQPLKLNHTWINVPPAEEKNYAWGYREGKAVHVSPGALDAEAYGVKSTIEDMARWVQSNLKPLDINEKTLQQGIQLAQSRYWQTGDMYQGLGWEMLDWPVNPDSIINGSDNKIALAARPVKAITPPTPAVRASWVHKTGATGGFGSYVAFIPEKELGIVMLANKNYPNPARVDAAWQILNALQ
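AmpC (5.3 nM in the dispensed reagent) in 20 mM phosphate pH 7.0 with 0.01% (detergent screen) or 0.0001% Triton X-100 was preincubated with compounds for 15 min at room temperature. Nitrocefin was then added from an 800 uM solution, and hydrolysis was followed at 480 nm.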
FMDV inh: High Throughput Screening for Foot and Mouth Disease Virus Antivirals; 1.2% of 410,000 active; AID 1159524, 2015; FMDV antiviral cell-based qHTS; Potency, µM (top dose mostly 57.9 µM), without a hit: at the top dose activity change, negative = inhibition, usual class: inhibitors; calls by dose curve; tested in HEK293T cells; note: read-out not given here; nearly all actives have a fitted effect of over 45% in size
AmpC inh detg: qHTS Inhibitors of AmpC Beta-Lactamase (assay with detergent); AmpC hydrolysis of nitrocefin, absorbance 480 nm, 0.01% Triton; P00811; 0.041% of 370,000 active; Potency, µM (highest dose often 114 µM), for inactives: top-dose activity change, negative = inhibition, actives largely listed as inhibitors; AID 485294, 2010;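 note: 0% = no-compound wells and -100% = no-enzyme wells; nearly all actives have a fitted effect of over 25% in size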
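AmpC (5.3 nM in the dispensed reagent) in 20 mM phosphate pH 7.0 with 0.01% (detergent screen) or 0.0001% Triton X-100 was preincubated with compounds for 15 min at room temperature. Nitrocefin was then added from an 800 uM solution, and hydrolysis was followed at 480 nm.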
Sm TGR block: qHTS Assay for the Inhibitors of Schistosoma Mansoni Peroxiredoxins. purified TGR, DTNB reduction, TNB absorbance 405 nm. Potency, µM (doses to about 114 µM), without a hit: at the top dose activity change, negative = inhibition, most hits filed as inhibitors. 3% of 360,000 active. Schistosoma mansoni thioredoxin glutathione reductase (TGR), Q962Y6; note: nearly all actives have a fitted effect of over 60% in size
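TGR 20 nM + NADPH 100 uM (dispensed conc.), cpd preinc 15 min RT; start with NADPH (500 uM addition) then DTNB (15 mM addition). Kinetic TNB absorbance, 405 nm filter. Four-parameter Hill fit across titration.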
Active calls of the source: *; [ ] = dose if it differs, or a comment. Unless noted, calls come from the whole dose curve; as a rule, active = well fitted curve in the direction sought with a large enough effect; inconclusive = small, poorly fitted or top-dose-only effect, or another doubt; inactive = no such curve, though single readings can be large; an effect the other way counts as inactive or inconclusive. Unless noted, % is set by controls: 0 for no effect and ±100 for the full control effect; potency is the fitted concentration of half-maximal effect.

Screening COC(=O)c1ccccc1NC(=O)COC(=O)/C=C/c1ccco1 returned AMA1 RON2 block 0%, AmpC inh no detg -8%[11.4 µM], FMDV inh -6%, AmpC inh detg inconclusive and Sm TGR block 25µM*.
COC(=O)CNC(=O)c1cnn(-c2ncc3c(n2)-c2ccccc2CCC3)c1C1CC1 was read as FMDV inh 48%.
For CCCn1c(=O)c2sccc2n2c(CCCC(=O)NC3CCC(C)CC3)nnc12 (stereo not drawn) the results were FMDV inh 2%, AmpC inh detg -2% and Sm TGR block 12%.
`Cc1cc(C(=O)CS(=O)(=O)c2ccccc2)cc(C)c1O` gave AMA1 RON2 block -1%, AmpC inh no detg -32%, FMDV inh 16%, AmpC inh detg -4% and Sm TGR block 22µM*.
`Cc1ccsc1C1NC(=O)c2c(sc3c2CCCC3)N1` (stereo not drawn) gave AMA1 RON2 block -4%, AmpC inh no detg -31%, FMDV inh 10%, AmpC inh detg -8% and Sm TGR block 35µM*.
For CCc1cccc(C)c1NC(=O)Cn1ccn(Cc2ccc(Cl)cc2)c(=O)c1=O the results were FMDV inh -4%, AmpC inh detg 14% and Sm TGR block -3%.
Screening CCOC(=O)c1ccc(NC(=O)C2C3C=CC(O3)C2C(=O)O)cc1 (stereo not drawn) returned AmpC inh no detg -9%, AmpC inh detg -8% and Sm TGR block 56µM*.
`O=C(NCC1CC1)c1ccc(Nc2nc3ccc(Br)cc3[nH]2)cc1` gave AMA1 RON2 block -13%, AmpC inh no detg -41%, FMDV inh -20%, AmpC inh detg 0% and Sm TGR block 3.5µM*.
COc1ccc(CCNC(=O)CSc2ccc(-c3ccco3)nn2)cc1OC was read as AMA1 RON2 block -10%, AmpC inh no detg -13%, FMDV inh 4%, AmpC inh detg -4% and Sm TGR block 18µM*.
`O=C(NCCc1ccc(Cl)cc1)c1ccc(Cn2c(=O)c3cccn3c3cccnc32)cc1` gave FMDV inh -10%, AmpC inh detg -2% and Sm TGR block -1%.
Cc1ccc2c(c1Cl)NC(C(=O)O)C1CC(Sc3ccccc3[N+](=O)[O-])C(Cl)C21 (stereo not drawn) was read as AMA1 RON2 block -13%, AmpC inh no detg -57%, FMDV inh -19%, AmpC inh detg -1% and Sm TGR block inconclusive.
Cc1ccc(OCC(=O)Nc2ccc(OCc3cc(=O)n4ccsc4n3)cc2)cc1C was read as FMDV inh -1%, AmpC inh detg 9% and Sm TGR block -2%.
C=CCc1ccc(OCc2ccc(C(=O)O)o2)c(OC)c1 was read as AMA1 RON2 block -6%, AmpC inh no detg -25%, FMDV inh 14µM*, AmpC inh detg -3% and Sm TGR block inconclusive.
For Cc1cc(-c2ccc(N=Nc3ccc4c(S(=O)(=O)O)cc(S(=O)(=O)O)c(N)c4c3O)c(C)c2)ccc1N=Nc1ccc2c(S(=O)(=O)O)cc(S(=O)(=O)O)c(N)c2c1O the results were FMDV inh 32µM*.
For Nc1cc(=O)[nH]c(SCC(=O)N2CCN(S(=O)(=O)c3ccc4ccccc4c3)CC2)n1 the results were AMA1 RON2 block -2%, AmpC inh no detg -36%, FMDV inh -7%, AmpC inh detg -2% and Sm TGR block 1%.
For COC(=O)c1sc(N)c(C(=O)OC)c1Cn1ncc(Cl)c(Cl)c1=O the results were AMA1 RON2 block -2%, AmpC inh no detg -18%, FMDV inh inconclusive, AmpC inh detg -5% and Sm TGR block 0.32µM*.
Screening Cc1ccccc1CS(=O)(=O)c1nnc([C@H](Cc2ccccc2)NC(=O)OC(C)(C)C)o1 returned AMA1 RON2 block 17%, AmpC inh no detg 13µM*, FMDV inh 28µM*, AmpC inh detg 28µM* and Sm TGR block 1.1µM*.
For CCOC(=O)C1CCCN(c2ncnc3c2cnn3-c2cccc(C)c2)C1 (stereo not drawn) the results were AMA1 RON2 block 1%, AmpC inh no detg 60%, FMDV inh inconclusive, AmpC inh detg 3% and Sm TGR block 0%.
For CCOc1ccc(NC(=O)Cn2cc(C(=O)c3ccc(F)cc3)c(=O)c3cc4c(cc32)OCO4)cc1 the results were FMDV inh -23%, AmpC inh detg 5% and Sm TGR block -1%.
`Cc1ccc(S(=O)(=O)Nc2cc(=O)[nH]c(SCc3ccccc3Cl)n2)cc1` gave AMA1 RON2 block -5%, AmpC inh no detg 10µM*, FMDV inh inconclusive, AmpC inh detg inconclusive and Sm TGR block -2%.
COc1cc(/C=N/Nc2cccc(C)c2)cc(Br)c1O was read as AMA1 RON2 block -3%, AmpC inh no detg 32µM*, FMDV inh 21%, AmpC inh detg -1% and Sm TGR block 45µM*.
Screening CCOc1ccccc1NC(=O)C(C)Sc1nc2c(c(=O)[nH]1)CCCC2 (stereo not drawn) returned FMDV inh 7%, AmpC inh detg -2% and Sm TGR block 0%.
Screening CNC(=O)Oc1ccc(-c2cn3cc(Cl)ccc3n2)cc1 returned AMA1 RON2 block -18%, AmpC inh no detg -21%, FMDV inh inconclusive, AmpC inh detg -5% and Sm TGR block 35µM*.
For CCc1ccc(N(C(=O)C(F)(F)F)C(C(=O)NC2CCCCC2)c2ccncc2)cc1 (stereo not drawn) the results were AMA1 RON2 block -7%, AmpC inh no detg 0.56µM*, AmpC inh detg 0% and Sm TGR block -2%.
For O=[N+]([O-])c1cc2no[n+]([O-])c2cc1N1CCCCC1 the results were AMA1 RON2 block -26% and FMDV inh 32µM*.
Screening CN(C)c1ccc(CNCCC(Cc2ccccc2)c2ccco2)cc1 (stereo not drawn) returned AMA1 RON2 block 16µM*, AmpC inh no detg 5%, FMDV inh -27%, AmpC inh detg 0% and Sm TGR block -22%.
O=C(/C=C/c1ccco1)N/C(=C\c1ccco1)C(=O)NCCc1nc2ccccc2[nH]1 was read as AMA1 RON2 block 31%, AmpC inh no detg -21%, FMDV inh 4%, AmpC inh detg 4% and Sm TGR block 16µM*.
CC1CC(C)CN(C(=O)COC(=O)CN2C(=O)c3ccccc3C2=O)C1 (stereo not drawn) was read as AMA1 RON2 block -5%, AmpC inh no detg -3% and FMDV inh -9%.
Screening CCOC(=O)C1CCN(C(=O)c2nn(-c3ccc(OC)cc3)c(=O)c3c2c2ccccc2n3C)CC1 returned FMDV inh inconclusive, AmpC inh detg 1% and Sm TGR block 14%.
COc1ccccc1-c1c(C)nn2c(N3CCCCCC3)cc(C)nc12 was read as AMA1 RON2 block 32%, AmpC inh no detg 156%, FMDV inh 28µM*, AmpC inh detg inconclusive and Sm TGR block -7%.
For CC(=O)c1cccc(-c2ccnc3c2CC(C(=O)Nc2cccc(OC(F)(F)F)c2)O3)c1 (stereo not drawn) the results were AMA1 RON2 block -9% and FMDV inh -18%.
